Calls of active or inactive are those of the source.
Legend:
[1] = small molecules captured by biotinylated probe aFSTL3 – biochemical, small-molecule microarray, fluorescence 635/667, stem cell growth factor project, primary screen (AID 1064); conditions: higher = more signal;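 further: measures binding of the biotinylated anti-FSTL3 antibody to printed compounds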
[2] = binders from COS7 lysate, DM2A8 probe, primary screen, torsin A project, cell lysate, small-molecule microarray, fluorescence 635/667 (AID 1065); conditions: higher = more signal, COS7 lysate expressing mutant human TOR1A
[3] = small molecules captured by biotinylated probe aFGF2 – biochemical, small-molecule microarray, fluorescence 635/667, stem cell growth factor project, primary screen (AID 1067); conditions: higher = more signal;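 further: measures binding of biotinylated aFGF2 protein to printed compounds on slides; z-score merges feature fluorescence and signal-to-noise across triplicate slides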
[4] = small molecules captured by biotinylated probe aFGF10 – biochemical, small-molecule microarray, fluorescence 635/667, stem cell growth factor project, primary screen (AID 1071); conditions: higher = more signal;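 further: score merges 667 nm spot intensity and signal to noise from triplicate slides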
[5] = molecular target: Neurogenic locus notch homolog protein 2 (Homo sapiens) (UniProt Q04721); assay: small molecules binding Notch2 protein – biochemical, small-molecule microarray, 635 nm fluorescence, stem cell growth factors, primary screen (AID 1073); conditions: higher = more signal
[6] = molecular target: Pro-neuregulin-1, membrane-bound isoform (Homo sapiens) (UniProt Q02297); assay: small molecules binding neuregulin-1 protein – biochemical, small-molecule microarray, fluorescence 635/667, psychiatric disease protein project, primary screen (AID 1075); conditions: NRG1 binding, 635 nm fluorescence, higher = more signal;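 further: score combines 667 nm spot fluorescence with signal to noise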
Pro-neuregulin-1, membrane-bound isoform (Homo sapiens), sequence (Q02297 whole entry, looked up, the tested form may be a part, canonical isoform): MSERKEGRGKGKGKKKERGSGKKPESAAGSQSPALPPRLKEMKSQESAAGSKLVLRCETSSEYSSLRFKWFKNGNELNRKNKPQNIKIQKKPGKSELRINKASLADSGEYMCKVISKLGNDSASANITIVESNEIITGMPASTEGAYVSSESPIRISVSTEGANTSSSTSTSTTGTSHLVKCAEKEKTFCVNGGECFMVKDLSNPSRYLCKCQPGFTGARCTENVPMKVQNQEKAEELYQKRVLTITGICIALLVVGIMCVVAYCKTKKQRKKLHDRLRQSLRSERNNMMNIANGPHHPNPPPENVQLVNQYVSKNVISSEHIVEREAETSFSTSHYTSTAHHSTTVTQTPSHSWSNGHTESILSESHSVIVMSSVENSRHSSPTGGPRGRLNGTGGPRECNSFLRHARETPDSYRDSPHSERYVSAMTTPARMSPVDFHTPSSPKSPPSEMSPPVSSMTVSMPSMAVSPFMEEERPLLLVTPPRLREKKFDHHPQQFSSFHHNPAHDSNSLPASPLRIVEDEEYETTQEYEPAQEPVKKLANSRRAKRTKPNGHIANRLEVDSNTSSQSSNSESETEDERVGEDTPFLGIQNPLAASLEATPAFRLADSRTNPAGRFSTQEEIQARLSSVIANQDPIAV

[7] = test system: Neuregulin-1 EGF-like domain; assay: small molecules binding NRG1 EGF domain – biochemical, small-molecule microarray, 635 nm fluorescence, primary screen (AID 1081); conditions: higher = more signal;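 further: binding of the protein to compounds printed on small-molecule microarray slides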
[8] = FRG1 expression reporter modulators in myotubes – cell-based, C2C12 myotubes, firefly/Renilla luciferase, luminescence, FRG1 inhibition for FSHD, primary screen (AID 1084); conditions: FRG1 promoter luciferase, higher = more signal, called active from +8 up or from −8 down
[9] = small molecules captured by biotinylated probe aFST – biochemical, small-molecule microarray, fluorescence 635/667, stem cell growth factor project, primary screen (AID 1086); conditions: higher = more signal;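 further: score merges 667 nm fluorescence with signal-to-noise of each printed compound spot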
[10] = binders of probe aHhip on microarray, primary screen, stem cell growth factor project, biochemical, small-molecule microarray, fluorescence 635/667 (AID 1087); conditions: higher = more signal;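 further: score merges spot fluorescence at 667nm with spot signal to noise ratio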
[11] = test system: PRMT1 (protein arginine N-methyltransferase 1); assay: small molecules binding arginine methyltransferase PRMT1 – biochemical, small-molecule microarray, 635 nm fluorescence, primary screen (AID 1088); conditions: higher = more signal;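 further: binding of Prmt1 protein to compounds spotted on small-molecule microarray slides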
[12] = growth effects on S. cerevisiae YJM789 – YJM789 clinical isolate, OD600, 24 h, basal, primary screen (AID 1089); conditions: higher = more signal, called active from +8 up or from −8 down;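 further: growth of clinical yeast isolate S. cerevisiae YJM 789 seeded 1000 cells per well; test concentration not given here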
[13] = S. pombe growth modifiers, basal conditions – strain 972, OD600, 24 h, no modulator, primary screen (AID 1090);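 further: basal condition with compound alone and no growth modifier present; test concentration not given here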; conditions: S. pombe 972 growth, higher = more signal, called active from +8 up or from −8 down
[14] = budding yeast growth modifiers under rapamycin – strain BY4716, OD600, 96 h, primary screen (AID 1091); further: test concentration not given here; conditions: S. cerevisiae BY4716 + rapamycin, higher = more signal, called active from +8 up or from −8 down
[15] = molecular target: Torsin-1A-interacting protein 2 (Homo sapiens) (UniProt Q8NFQ8); assay: small molecules binding lysate-expressed LULL1 – cell lysate, human LULL1 lysate, 635/667 nm fluorescence, primary screen (AID 1092); conditions: small-molecule microarray, hLULL1 lysate binding, 635 nm fluorescence; higher = more signal;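 further: probe is lysate of COS7 cells overexpressing human LULL1; score merges per-feature 667 nm fluorescence with signal-to-noise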
Torsin-1A-interacting protein 2 (Homo sapiens), sequence (Q8NFQ8 whole entry, looked up): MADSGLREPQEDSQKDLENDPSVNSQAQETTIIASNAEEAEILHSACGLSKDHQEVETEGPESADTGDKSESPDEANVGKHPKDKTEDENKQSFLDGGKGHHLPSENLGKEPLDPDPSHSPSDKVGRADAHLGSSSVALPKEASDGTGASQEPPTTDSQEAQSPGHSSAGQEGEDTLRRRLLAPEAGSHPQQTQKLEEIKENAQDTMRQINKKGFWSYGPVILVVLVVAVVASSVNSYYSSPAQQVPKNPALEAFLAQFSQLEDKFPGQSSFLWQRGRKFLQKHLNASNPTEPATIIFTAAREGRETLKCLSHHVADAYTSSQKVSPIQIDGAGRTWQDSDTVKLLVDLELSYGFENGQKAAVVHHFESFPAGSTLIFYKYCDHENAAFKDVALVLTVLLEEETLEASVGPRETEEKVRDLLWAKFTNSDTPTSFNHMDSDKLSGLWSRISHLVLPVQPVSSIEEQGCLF

[16] = optical density change of DRC41 E. coli – strain DRC41, OD650, 24 h, E. coli filamentation project, primary screen (AID 1093);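 further: MC1000 strain lacking acrAB efflux and sulA so SOS filamentation is blocked; test concentration not given here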; conditions: E. coli DRC41 growth, higher = more signal, called active from +8 up or from −8 down
[17] = probe aLefty2 binding to arrayed compounds – biochemical, biotinylated probe, 635/667 nm fluorescence, primary screen (AID 1094); conditions: small-molecule microarray, higher = more signal;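 further: score merges spot fluorescence near 667 nm with spot signal-to-noise ratio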
[18] = test system: Noggin (protein binding on small-molecule microarray); assay: small molecules binding Noggin protein – biochemical, 635/667 nm fluorescence, primary screen (AID 1095); conditions: 635 nm fluorescence, higher = more signal;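 further: score merges 667 nm feature fluorescence with signal to noise over triplicate slides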
[19] = molecular target: Neurogenic locus notch homolog protein 3 (Homo sapiens) (UniProt Q9UM47); assay: small molecules binding NOTCH3 protein – biochemical, 635/667 nm fluorescence, primary screen (AID 1096); conditions: small-molecule microarray, 635 nm fluorescence, higher = more signal
Neurogenic locus notch homolog protein 3 (Homo sapiens), sequence (Q9UM47 whole entry, looked up): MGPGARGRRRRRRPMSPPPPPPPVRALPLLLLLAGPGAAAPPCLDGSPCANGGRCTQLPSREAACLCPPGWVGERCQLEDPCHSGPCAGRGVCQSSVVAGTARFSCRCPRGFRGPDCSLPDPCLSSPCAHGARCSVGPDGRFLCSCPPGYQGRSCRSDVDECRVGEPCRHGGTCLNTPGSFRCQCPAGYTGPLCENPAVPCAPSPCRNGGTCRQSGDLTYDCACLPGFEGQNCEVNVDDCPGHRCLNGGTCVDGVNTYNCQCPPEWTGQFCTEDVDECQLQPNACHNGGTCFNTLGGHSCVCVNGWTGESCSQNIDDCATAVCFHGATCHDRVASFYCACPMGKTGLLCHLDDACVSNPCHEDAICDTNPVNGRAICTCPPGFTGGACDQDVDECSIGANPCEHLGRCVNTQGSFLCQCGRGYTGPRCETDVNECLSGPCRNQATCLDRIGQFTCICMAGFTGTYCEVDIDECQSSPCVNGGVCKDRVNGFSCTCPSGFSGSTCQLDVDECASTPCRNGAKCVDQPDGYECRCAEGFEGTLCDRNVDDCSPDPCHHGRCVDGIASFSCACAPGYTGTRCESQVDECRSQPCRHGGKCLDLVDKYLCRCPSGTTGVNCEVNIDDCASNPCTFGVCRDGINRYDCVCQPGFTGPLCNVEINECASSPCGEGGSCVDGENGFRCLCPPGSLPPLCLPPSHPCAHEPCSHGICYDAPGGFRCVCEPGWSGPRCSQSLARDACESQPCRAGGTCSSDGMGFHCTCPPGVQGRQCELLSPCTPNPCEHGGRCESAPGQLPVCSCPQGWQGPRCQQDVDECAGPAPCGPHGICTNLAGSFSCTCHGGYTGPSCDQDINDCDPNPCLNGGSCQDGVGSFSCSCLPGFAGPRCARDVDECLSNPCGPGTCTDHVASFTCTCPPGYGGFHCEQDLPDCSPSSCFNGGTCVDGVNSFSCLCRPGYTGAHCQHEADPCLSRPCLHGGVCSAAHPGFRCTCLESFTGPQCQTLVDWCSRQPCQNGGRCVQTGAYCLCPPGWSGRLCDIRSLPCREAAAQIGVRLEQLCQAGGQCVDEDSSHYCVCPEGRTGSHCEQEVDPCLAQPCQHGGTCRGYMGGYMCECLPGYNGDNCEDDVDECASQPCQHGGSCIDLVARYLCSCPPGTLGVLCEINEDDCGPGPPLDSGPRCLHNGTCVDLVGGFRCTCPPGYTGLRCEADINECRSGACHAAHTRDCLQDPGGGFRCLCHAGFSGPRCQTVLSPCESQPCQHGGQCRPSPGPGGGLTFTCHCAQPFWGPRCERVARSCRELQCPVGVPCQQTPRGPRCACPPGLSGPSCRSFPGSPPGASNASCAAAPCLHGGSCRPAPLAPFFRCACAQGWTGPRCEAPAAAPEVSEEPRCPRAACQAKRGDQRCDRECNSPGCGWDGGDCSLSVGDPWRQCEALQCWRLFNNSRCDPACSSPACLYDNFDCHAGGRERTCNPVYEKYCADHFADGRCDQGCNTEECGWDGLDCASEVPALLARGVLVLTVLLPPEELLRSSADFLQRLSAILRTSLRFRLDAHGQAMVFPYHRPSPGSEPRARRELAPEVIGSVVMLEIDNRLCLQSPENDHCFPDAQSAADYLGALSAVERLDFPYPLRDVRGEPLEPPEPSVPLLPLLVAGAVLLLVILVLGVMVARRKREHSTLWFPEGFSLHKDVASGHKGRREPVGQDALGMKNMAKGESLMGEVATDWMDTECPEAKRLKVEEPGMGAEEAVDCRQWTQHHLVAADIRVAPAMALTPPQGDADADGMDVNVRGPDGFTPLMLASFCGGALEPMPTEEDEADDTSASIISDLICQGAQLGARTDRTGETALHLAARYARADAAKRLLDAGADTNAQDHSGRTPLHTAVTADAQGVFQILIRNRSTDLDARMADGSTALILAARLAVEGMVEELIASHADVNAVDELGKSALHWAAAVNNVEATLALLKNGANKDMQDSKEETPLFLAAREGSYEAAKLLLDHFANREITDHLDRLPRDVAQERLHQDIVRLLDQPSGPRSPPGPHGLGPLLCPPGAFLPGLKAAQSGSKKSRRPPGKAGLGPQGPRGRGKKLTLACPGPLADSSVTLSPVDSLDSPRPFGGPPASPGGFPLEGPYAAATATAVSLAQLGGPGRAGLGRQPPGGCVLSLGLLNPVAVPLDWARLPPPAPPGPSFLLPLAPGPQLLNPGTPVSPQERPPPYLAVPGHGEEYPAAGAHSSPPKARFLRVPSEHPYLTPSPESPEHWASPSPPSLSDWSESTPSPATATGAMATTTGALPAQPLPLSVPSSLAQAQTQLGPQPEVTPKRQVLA

[20] = probe aEGFR binding to arrayed compounds – biochemical, biotinylated probe, 635/667 nm fluorescence, primary screen (AID 1097); conditions: small-molecule microarray, higher = more signal;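 further: probe is a biotinylated anti-EGFR antibody binding compounds printed on slides; score combines fluorescence near 667 nm and signal to noise of each spot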

SMILES	composite z-score [1]	composite z-score [2]	composite z-score [3]	composite z-score [4]	composite z-score [5]	composite z-score [6]	composite z-score [7]	z-score [8]	composite z-score [9]	composite z-score [10]	composite z-score [11]	z-score [12]	z-score [13]	z-score [14]	composite z-score [15]	z-score [16]	composite z-score [17]	composite z-score [18]	composite z-score [19]	composite z-score [20]
CC(CCN1CCCc2nc(C)c(C)cc21)=NO[C@@H](C)c1cn([C@H](CO)Cc2ccccc2)nn1	-0.102	0.417	-0.0257	0.389	0.414	-0.19	0.28	-0.0338 (inactive)	0.4	-0.277	0.279	0.72 (inactive)	0.47 (inactive)	0.672 (inactive)	0.577	0.923 (inactive)	-0.114	0.78	0.713	-0.0493
CON=C1c2cc(OC)ccc2O[C@H](c2cccc(OC)c2)[C@H]1O	-0.289	0.707	-0.0473	0.492	0.385	0.247	0.945	5.9 (inactive)	0.583	0.0053	-0.0242	-0.976 (inactive)	-3 (inactive)	-1.75 (inactive)	0.365	0.792 (inactive)	-0.0515	0.588	0.684	0.0242
CCCNC(=O)OC[C@H]1O[C@H](CCON=C2C[C@@H](O)[C@@H](O)[C@@H]3[C@@H]4C(=O)N(CC)C(=O)[C@@H]4CC[C@@H]23)C=C[C@@H]1Oc1ccc(OC)cc1	-0.465	0.142	-0.0165	0.64	0.705	0.628	0.898	0.36 (inactive)	0.46	-0.0645	1.07	-0.284 (inactive)	-0.0922 (inactive)	-0.768 (inactive)	1.04	0.536 (inactive)	-0.0932	0.64	1.05	-0.0605
O=C1C[C@@H](O)[C@@H](O)[C@@H]2[C@@H]3C(=O)N(Cc4ccccc4)C(=O)[C@@H]3CC[C@H]12	-0.344	0.49	-0.129	0.339	0.438	0.235	0.632	-0.725 (inactive)	0.256	0.0053	-0.326	0.179 (inactive)	-0.253 (inactive)	-0.138 (inactive)	-0.14	-0.188 (inactive)	-0.107	0.497	0.545	-0.0171
C[C@@H]1C=CCC(=O)OC[C@H](C)C(=O)N[C@@H](Cc2ccccc2)C(=O)OC1	-0.553	1.31	-0.245	0.294	0.443	-0.302	0.422	-0.514 (inactive)	0.0347	0.605	-0.431	0.214 (inactive)	-1.06 (inactive)	-0.0603 (inactive)	0.146	-0.234 (inactive)	-0.192	0.79	-0.019	-0.0513
